Measured values: PubChem BioAssay (NCATS)
Inconclusive results are not listed. Where a call stands in place of a potency, no number is given. Activity calls are given as the source filed them. Calls follow the shape of the dose curve; as a rule, active = well fitted curve in the direction sought with a large enough effect; inconclusive = small, poorly fitted or top-dose-only effect, or another doubt; inactive = no such curve, though single readings can be large; an effect the other way counts as inactive or inconclusive.

Legend:
[1] = J3T Cancer Cell Toxicity qHTS against the NCATS CANVASS Library (AID 1347371); conditions: J3T dog glioma viability, ATP luminescence, 72 h; series mostly up to 91.4 µM;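 also: J3T is a canine glioma cancer cell line seeded at 500 cells per well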
Summary of the method: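 ATP-based cytotoxicity in canine J3T cells: 72 hr exposure at 37C, 11-point titration, CellTiterGlo luminescent detection.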

[2] = biological target: Nuclear receptor subfamily 1 group I member 3 (Homo sapiens) (UniProt Q14994); assay: qHTS for Constitutive Androstane Receptor (CAR) Antagonist screened against the NCATS CANVASS Library (AID 1347372); conditions: HepG2-hCAR-CYP2B6 luciferase, CITCO-stimulated antagonist mode; series mostly up to 91.4 µM;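 also: cells stimulated with 50 nM CITCO agonist so inhibition reflects antagonism; luciferase from CYP2B6 promoter reporter driven by hCAR in HepG2 cells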
Summary of the method: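 Cells were seeded and left 4hr to attach, then received compound at 11 concentrations and 50 nM CITCO. Following 24hr incubation, fluorescence viability and luciferase luminescence were read sequentially.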

[3] = biological target: Nuclear receptor subfamily 1 group I member 3 (Homo sapiens) (UniProt Q14994); assay: qHTS for Constitutive Androstane Receptor (CAR) Agonist screened against the NCATS CANVASS Library (AID 1347373); conditions: HepG2-hCAR-CYP2B6 luciferase reporter, ONE-Glo luminescence; series mostly up to 91.4 µM;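 also: every well also contained 1.5 µM PK11195 alongside the test compound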
Summary of the method: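 In an 11-point concentration series, compounds were incubated 24hr with HepG2 cells carrying hCAR and a CYP2B6-2.2kb reporter, with PK11195 at 1.5uM final. A CellTiter-Fluor viability read preceded the ONE-Glo luminescence read.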

[4] = 10-beta competent E. coli microbial cell viability qHTS against the NCATS CANVASS Library (AID 1347376); conditions: E. coli 10-beta viability, BacTiter-Glo ATP luminescence, overnight; series mostly up to 91.4 µM
Summary of the method: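 Overnight 37C exposure of 10-beta E. coli (0.2 OD) to an 11-point concentration series; ATP-based luminescence after 20 min room-temperature reagent incubation; daunomycin as control.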

[5] = DH5-alpha competent E. coli microbial cell viability qHTS against the NCATS CANVASS Library (AID 1347377); conditions: BacTiter-Glo ATP luminescence, overnight; series mostly up to 91.4 µM
Excerpt: Natural products and their derivatives continue to be wellsprings of nascent therapeutic potential. However, many laboratories have limited resources for biological evaluation, leaving their previously isolated or synthesized compounds largely or completely untested. To address this issue, the Canvass library of natural products was assembled (https://tripod.nih.gov/canvass), in collaboration with academic and industry researchers, for quantitative high-throughput screening (qHTS) across a diverse set of cell-based and biochemical assays. […] The library was formatted into 1536-well plates and evaluated in 50 qHTS (in an 11-pnt concentration series) bioassays with broad scope of disease-relevant mechanisms. The resulting data set from 50 different assays was then systematically analyzed to identify overall trends and specific natural products with interesting biological activities. […] The BacTiter-Glo microbial cell viability assay is a homogeneous method for determining the number of viable bacterial cells in culture based on quantitation of the ATP present. […] The homogeneous assay procedure involves adding a single reagent (BacTiter-GloTM Reagent) directly to bacterial cells in medium and measuring luminescence. […]

[6] = qHTS for H2AX Agonists against the NCATS CANVASS Library (AID 1347378); conditions: CHO-K1 H2AX phosphorylation, HTRF TR-FRET, 3 h; series mostly up to 76.9 µM
Summary of the method: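 TR-FRET readout (ex 320 nm, em 665/620 nm ratio) of phospho-H2AX (S139) in CHO-K1 lysates. Cells treated 3 hr at 37C with compound titration, 0.76% DMSO; lysis 30 min, antibody detection 24 hr at RT.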

[7] = qHTS for Inflammasome Signaling Inhibitors: IL-1-beta AlphaLISA screen against the NCATS CANVASS Library (AID 1347379); conditions: THP-1 LPS/ATP, IL-1B AlphaLISA secretion, 16 h; series mostly up to 57.5 µM;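 also: human THP-1 cells primed with LPS then triggered with ATP; secreted IL-1B measured as AlphaLISA emission at 615 nm; lower signal means less IL-1B release which is the wanted effect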
Excerpt: Natural products and their derivatives continue to be wellsprings of nascent therapeutic potential. However, many laboratories have limited resources for biological evaluation, leaving their previously isolated or synthesized compounds largely or completely untested. To address this issue, the Canvass library of natural products was assembled (https://tripod.nih.gov/canvass), in collaboration with academic and industry researchers, for quantitative high-throughput screening (qHTS) across a diverse set of cell-based and biochemical assays. […] The library was formatted into 1536-well plates and evaluated in 50 qHTS (in an 11-pnt concentration series) bioassays with broad scope of disease-relevant mechanisms. The resulting data set from 50 different assays was then systematically analyzed to identify overall trends and specific natural products with interesting biological activities. […]
IL-1-beta qHTS protocol: Three microliters containing 3000 THP-1 cells were dispensed into the wells of solid, white, tissue culture treated Greiner 1,536-well plates. […] The AlphaLISA signal was read by a PerkinElmer EnVision plate reader with an ultrasensitive luminescence detector and 1536 Plate HTS AlphaScreen aperture (excitation of 680nm and emission of 615nm).

[8] = qHTS for Antimalaria activity screened against the NCATS CANVASS Library (AID 1347380); also: nearly all actives have a fitted effect of over 40% in size; also: potency is read from the fitted curve at half-maximal effect; conditions: P. falciparum Dd2 growth, SYBR Green fluorescence, 72 h; series mostly up to 28.7 µM
Excerpt: Natural products and their derivatives continue to be wellsprings of nascent therapeutic potential. However, many laboratories have limited resources for biological evaluation, leaving their previously isolated or synthesized compounds largely or completely untested. To address this issue, the Canvass library of natural products was assembled (https://tripod.nih.gov/canvass), in collaboration with academic and industry researchers, for quantitative high-throughput screening (qHTS) across a diverse set of cell-based and biochemical assays. […] The library was formatted into 1536-well plates and evaluated in 50 qHTS (in an 11-pnt concentration series) bioassays with broad scope of disease-relevant mechanisms. The resulting data set from 50 different assays was then systematically analyzed to identify overall trends and specific natural products with interesting biological activities. […] The proliferation assay assesses the ability of compounds to inhibit the proliferation and/or have cytotoxic effects (72 hr) against the asexual erythrocytic growth of Plasmodium falciparum Dd2, as determined by a SYBRGreen fluorescence assay. […]
Malaria-screen protocol: Assay adopted from Plouffe et al. 2008 PNAS 105: 9059; PMID: 18579783. […] The fluorescence signal was read using the EnVision (PerkinElmer) plate reader (bottom read) using a 485/14 nm excitation and 535/25 nm emission filters.

[9] = Inflammasome Signaling qHTS Counterscreen: IL-1-beta AlphaLISA counterscreen against the NCATS CANVASS Library (AID 1347381); conditions: Purified IL-1beta AlphaLISA signal interference counterscreen; series mostly up to 57.5 µM;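 also: cell-free check with purified IL-1β in medium and no THP-1 cells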
Excerpt: Natural products and their derivatives continue to be wellsprings of nascent therapeutic potential. However, many laboratories have limited resources for biological evaluation, leaving their previously isolated or synthesized compounds largely or completely untested. To address this issue, the Canvass library of natural products was assembled (https://tripod.nih.gov/canvass), in collaboration with academic and industry researchers, for quantitative high-throughput screening (qHTS) across a diverse set of cell-based and biochemical assays. The pure (>85% purity by liquid chromatography/mass spectrometry [LC/MS]) Canvass library of 346 natural products were submitted by 45 academic laboratories and companies around the world. We collected pure natural products to circumvent deconvolution and structure elucidation due to time and resource limitations. The library was formatted into 1536-well plates and evaluated in 50 qHTS (in an 11-pnt concentration series) bioassays with broad scope of disease-relevant mechanisms. The resulting data set from 50 different assays was then systematically analyzed to identify overall trends and specific natural products with interesting biological activities. […]
IL-1-beta-counterscreen qHTS protocol: 1. […] The AlphaLISA signal was read by the EnVision plate reader (PerkinElmer) using a 680 nm excitation and 615 nm emission filters.

[10] = Cytotoxicity qHTS for assessment of Hepg2 cells membrane integrity screened against the NCATS CANVASS Library (AID 1347387); conditions: HepG2 LDH release (CytoTox-ONE) fluorescence, 5 h; series mostly up to 91.4 µM
Summary of the method: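 Membrane damage in HepG2 monolayers was estimated from released LDH, measured with CytoTox-ONE (ex 560/em 590 nm), after 5 hr treatment across 0.59 nM - 46 uM final.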

Nuclear receptor subfamily 1 group I member 3 (Homo sapiens), sequence (Q14994 whole entry, looked up): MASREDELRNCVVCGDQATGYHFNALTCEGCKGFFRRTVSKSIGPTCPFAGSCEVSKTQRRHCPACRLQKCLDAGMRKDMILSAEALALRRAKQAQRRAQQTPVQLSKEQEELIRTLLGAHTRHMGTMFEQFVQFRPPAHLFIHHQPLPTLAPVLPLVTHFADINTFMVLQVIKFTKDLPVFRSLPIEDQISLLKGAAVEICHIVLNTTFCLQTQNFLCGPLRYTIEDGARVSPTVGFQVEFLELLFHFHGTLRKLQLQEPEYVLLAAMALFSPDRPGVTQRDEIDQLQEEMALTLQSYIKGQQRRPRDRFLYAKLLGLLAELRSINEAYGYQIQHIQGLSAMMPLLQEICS

Structure (SMILES)	outcome [1]	outcome [2]	outcome [3]	outcome [4]	outcome [5]	outcome [6]	outcome [7]	Potency [8]	outcome [9]	outcome [10]
COc1ccc2[nH]cc(CCN)c2c1	inactive	inactive	inactive	inactive	inactive	inactive	inactive	inactive	inactive	inactive
O=C1C[C@@H]2OCC=C3CN4CC[C@]56c7ccccc7N1[C@H]5[C@H]2[C@H]3C[C@H]46	inactive	inactive	inactive	inactive	inactive	inactive	inactive	13 µM (active)	inactive	inactive
